Assay results as given in PubChem BioAssay (NCI).
Compounds without any hit were thinned out: in the full panel of roughly 83,000, 20% have a hit.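 Single-dose data. Exposure time 48 hours. Values below 10 considered active.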 Activity calls are given as the source filed them.

How the values were obtained:
Test in all cases: NCI-60 one-dose screen, 48 h (100 = growth as untreated, 0 = no growth, -100 = all killed)
Details in all cases: 10 µM unless noted
RPMI-8226 leukemia = test system: RPMI-8226 leukemia
OVCAR-8 ovarian = test system: OVCAR-8 ovarian
OVCAR-5 ovarian = test system: OVCAR-5 ovarian
OVCAR-4 ovarian = test system: OVCAR-4 ovarian
SK-OV-3 ovarian = test system: SK-OV-3 ovarian
IGROV1 ovarian = test system: IGROV1 ovarian
OVCAR-3 ovarian = test system: OVCAR-3 ovarian
HS 578T breast = test system: HS 578T breast
NCI/ADR-RES ovarian = test system: NCI/ADR-RES ovarian
BT-549 breast = test system: BT-549 breast
MDA-MB-435 melanoma = test system: MDA-MB-435 melanoma
SW-620 colon = test system: SW-620 colon
MCF7 breast = test system: MCF7 breast
HCT-116 colon = test system: HCT-116 colon
HCC-2998 colon = test system: HCC-2998 colon
KM12 colon = test system: KM12 colon
T-47D breast = test system: T-47D breast

Measured: growth

C[C@H]1[C@H]2C3=CC[C@@H]4[C@@]5(C)C/C(=C/c6ccncc6)C(=O)C(C)(C)[C@@H]5CC[C@@]4(C)[C@]3(C)CC[C@@]2(C(=O)N2CCN(C)CC2)CC[C@@H]1C
inactive: RPMI-8226 leukemia 50.2% | OVCAR-8 ovarian 76.7% | OVCAR-5 ovarian 86.7% | OVCAR-4 ovarian 73.6% | SK-OV-3 ovarian 82.9% | IGROV1 ovarian 84% | OVCAR-3 ovarian 76.3% | HS 578T breast 70% | NCI/ADR-RES ovarian 80.6% | BT-549 breast 89.3% | MDA-MB-435 melanoma 81.9% | SW-620 colon 83.1% | MCF7 breast 58.5% | HCT-116 colon 55.4% | HCC-2998 colon 82.9% | KM12 colon 67.5%

O=C(C[C@@]1(O)C(=O)Nc2c(Cl)ccc(Cl)c21)c1ccc(C2CC2)cc1
inactive: RPMI-8226 leukemia 23.4% | OVCAR-8 ovarian 29.7% | OVCAR-5 ovarian 33.4% | OVCAR-4 ovarian 54.3% | SK-OV-3 ovarian 38.6% | IGROV1 ovarian 22.9% | T-47D breast 40.5% | SW-620 colon 19.4% | MCF7 breast 16.5% | KM12 colon 24.7%
active: OVCAR-3 ovarian -11.9% | HS 578T breast 7.19% | NCI/ADR-RES ovarian 5.4% | MDA-MB-435 melanoma -48% | HCC-2998 colon 9.4%

Cc1cc(N(CCCNc2ccnc3cc(Cl)ccc23)Cc2ccccn2)nc(N2CCOCC2)n1
inactive: RPMI-8226 leukemia 85.2% | OVCAR-8 ovarian 81.7% | OVCAR-5 ovarian 95.8% | OVCAR-4 ovarian 82.3% | SK-OV-3 ovarian 88.5% | IGROV1 ovarian 82.2% | OVCAR-3 ovarian 97.6% | HS 578T breast 80.9% | NCI/ADR-RES ovarian 88.6% | BT-549 breast 90.5% | MDA-MB-435 melanoma 111% | SW-620 colon 83.5% | MCF7 breast 87% | HCT-116 colon 57.9% | HCC-2998 colon 105% | KM12 colon 103%

C=C(C)[C@@H]1CC[C@]2(CN)CC[C@]3(C)[C@H](CC[C@@H]4[C@@]5(C)CCC(N)[C@@](C)(CO)[C@@H]5CC[C@]43C)[C@@H]12 (stereo partly specified)
active: RPMI-8226 leukemia -51.8% | OVCAR-8 ovarian -72.9% | OVCAR-4 ovarian -4.67% | SK-OV-3 ovarian -80.5% | OVCAR-3 ovarian -75.9% | HS 578T breast -37.1% | MDA-MB-435 melanoma -86.7% | SW-620 colon -76.5% | MCF7 breast -72.2% | HCT-116 colon -85.5% | HCC-2998 colon -53.6% | KM12 colon -72.1%
inactive: OVCAR-5 ovarian 48.5% | IGROV1 ovarian 67% | NCI/ADR-RES ovarian 76.2% | BT-549 breast 80.4%

CN(CCCCCCCCNc1ccnc2ccccc12)Cc1ccc(-c2ccc(-c3ccc(C#N)cc3)s2)cc1
active: RPMI-8226 leukemia -44.4% | OVCAR-8 ovarian -52.5% | OVCAR-5 ovarian -40.6% | OVCAR-4 ovarian -57.9% | SK-OV-3 ovarian -72.6% | IGROV1 ovarian -86.4% | OVCAR-3 ovarian -79.1% | HS 578T breast -36.6% | NCI/ADR-RES ovarian -68.3% | T-47D breast -33.6% | BT-549 breast -30.1% | MDA-MB-435 melanoma -91.6% | SW-620 colon -76.3% | MCF7 breast -76.5% | HCT-116 colon -86.5% | HCC-2998 colon -89.6% | KM12 colon -68.6%

Cc1nc(-c2ccccc2)cc2c(O)c(C(=O)N/N=C/c3ccc(N(C)C)cc3)[nH]c(=O)c12
active: RPMI-8226 leukemia -11.6%
inactive: OVCAR-8 ovarian 67.3% | OVCAR-5 ovarian 85.4% | OVCAR-4 ovarian 26.6% | SK-OV-3 ovarian 105% | IGROV1 ovarian 49.8% | OVCAR-3 ovarian 71% | HS 578T breast 73.2% | NCI/ADR-RES ovarian 66.9% | T-47D breast 76.5% | BT-549 breast 103% | MDA-MB-435 melanoma 86.8% | SW-620 colon 75% | MCF7 breast 64.1% | HCT-116 colon 57.6% | HCC-2998 colon 95.2% | KM12 colon 82.3%

C#C[C@]1(O)CC[C@H]2[C@@H]3CC=C4c5sc(N=C(N)N)nc5CC[C@]4(C)[C@H]3CC[C@@]21C
inactive: OVCAR-8 ovarian 10.1% | OVCAR-5 ovarian 28% | OVCAR-4 ovarian 29% | IGROV1 ovarian 14.4% | NCI/ADR-RES ovarian 29.8%
active: RPMI-8226 leukemia -29% | SK-OV-3 ovarian -57.2% | OVCAR-3 ovarian -44.2% | HS 578T breast -39.2% | T-47D breast 1.23% | MDA-MB-435 melanoma -55.9% | SW-620 colon -47.1% | MCF7 breast 0.374% | HCC-2998 colon -15.9% | KM12 colon -28.6%

NC(=O)c1c(NC(=O)c2ccc(C(F)(F)F)cc2Cl)sc2c1CCC(=O)C2
active: RPMI-8226 leukemia -22.7% | OVCAR-5 ovarian -41.9% | OVCAR-4 ovarian -74.7% | SK-OV-3 ovarian -6.73% | IGROV1 ovarian -39.2% | OVCAR-3 ovarian -57.4% | HS 578T breast -7.87% | NCI/ADR-RES ovarian -13.9% | T-47D breast -21.2% | BT-549 breast -33.2% | MDA-MB-435 melanoma -42% | SW-620 colon -49.7% | MCF7 breast 5.41% | HCT-116 colon -56.9% | HCC-2998 colon -6.6% | KM12 colon -56.7%
inactive: OVCAR-8 ovarian 10.2%

COC(=O)/C(=C\c1ccc(OC)cc1)C(=O)N1c2ccccc2Sc2ccccc21
inactive: RPMI-8226 leukemia 54.4% | OVCAR-8 ovarian 64.4% | OVCAR-5 ovarian 75.1% | OVCAR-4 ovarian 89.3% | SK-OV-3 ovarian 91.7% | IGROV1 ovarian 43.6% | OVCAR-3 ovarian 24.5% | HS 578T breast 56.1% | NCI/ADR-RES ovarian 16.4% | T-47D breast 48.4% | SW-620 colon 33.6% | MCF7 breast 26.8% | HCT-116 colon 23.3% | HCC-2998 colon 86.8% | KM12 colon 36.1%
active: BT-549 breast -45.7% | MDA-MB-435 melanoma -57.8%
